In PubChem BioAssay AID430 (Sanford-Burnham Center for Chemical Genomics, 2006) one finds cytotoxicity data, which are given here for 97 compounds.

Molecules are shown by their SMILES. In all, about 63,000 compounds went through this assay and about 1,100 (1.7%) were called active. The sample as a whole holds a higher share of actives than the screen did. Entries with a potency or affinity are not part of this list. Values without a mark were called inactive. Cut-off read from the data, not from the text of the source: active = cytotoxicity above about 50%; inactive = the rest.

The assay can be described thus: HPDE-C7 pancreatic duct cell viability loss – fluorescence, HTS (AID 430).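 Note: cells exposed to compound for 48 hours before viability readout; 0% = vehicle and 100% = reference cytotoxic drug.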 The note with it: HPDE-C7 pancreatic duct cells viability, at 10 µM, hits give high values.
Regarding `O=C(O)Cn1cc(C(=O)c2cccs2)c2ccccc21`, the cytotoxicity was -14%.
Under `CCOCCCNC(=O)CSc1ccccc1` stands -13.6%.
Under `COc1ccccc1N1CCN(C(=O)N2CCOCC2)CC1` stands -6.9%; under `O=C(Cn1nnc(-c2cccc(C(F)(F)F)c2)n1)NC1CCCC1`, 8.5%; under `O=C(Cc1ccc(Cl)cc1)Nc1ccccc1CO`, -8.9%.
For `CCN(CC)CCNC(=O)c1c(C)oc2cc(Br)c(OC)cc12` the value was 1.8%; for `Cc1noc(C)c1CSCC(=O)OCC(=O)Nc1sccc1C#N`, 6.1%; for `Cc1ccnc(SCC(=O)Nc2oc(-c3ccccc3)c(-c3ccccc3)c2C#N)n1`, 24.1%.
For the compound `CCS(=O)(=O)Nc1ccc(Cc2ccncc2)cc1`, the cytotoxicity is -12.1%.
Under `N=c1c2c(n(Cc3ccc(F)cc3)c3c1CCC3)CCC2` stands 29.3%; under `O=C(CSc1nnnn1C1CCCCC1)NCc1ccc2c(c1)OCO2`, 3.2%.
As to `CCn1c(SCC(=O)N(C(C)C)C(C)C)nnc1-c1cc2ccccc2cc1O`, the cytotoxicity was -2.4%.
Regarding `CS(=O)(=O)N1CCC(C(=O)N2CCC(Cc3ccccc3)CC2)CC1`, the cytotoxicity is 1.2%.
As for `Cc1ccc(S(=O)(=O)C(C#N)c2nc3ccccc3nc2N2CC(C)OC(C)C2)cc1C` (configuration not stated), the cytotoxicity was 50% (active).
For `COc1ccccc1-c1nc2n(n1)C(c1ccc(Cl)cc1)C(C(N)=O)=C(C)N2` (configuration not stated) the value was 5.8%; for `Cc1nc2cc(C(F)(F)F)ccc2n1C1CCN(CC(=O)N2CCOCC2)CC1`, 1.2%; for `COc1ccccc1CC(NC(C)=O)C(=O)NC1CCN(c2nnnn2-c2ccccc2)CC1` (configuration not stated), -2.9%.
With `Cn1cc(C(=O)NCCN2CCN(c3cccc(Cl)c3)CC2)c2c3ccccc3n(C)c2c1=O`, the cytotoxicity was -12.1%.
For `CCCCOc1ccc(C(=O)N2CCCCCC2)cc1` the value was -14.5%; for `Cc1cccc(N2CCN(C(=O)c3cn(C)c(=O)c4c3c3ccccc3n4C)CC2)c1C`, 53.7% (active).
Under `c1ccc(CSc2nnc3c(n2)OC(c2ccco2)Nc2ccccc2-3)cc1` (configuration not stated) stands -3.6%; under `N#CC1=C(N)Oc2cc(O)ccc2C1c1ccncc1` (configuration not stated), 3%; under `Cc1cccc(S(=O)(=O)Nc2cccc(-c3cn4ccsc4n3)c2)c1`, 36.1%.
For `Cc1ccc(S(=O)(=O)Nc2ccc3nc(N)sc3c2)cc1` the value was -16.3%; for `O=C(Nc1ccc(N2CCOCC2)c(Cl)c1)c1c(F)c(F)c(F)c(F)c1F`, 54.5% (active).
`O=C(Nc1ccccc1)N(CCN1CCOCC1)Cc1ccccc1F`: the cytotoxicity was -7.5%.
Under `CCOC(=O)C1=C(CSc2nc3c(cc2C#N)CN(C)CC3)OC(N)=C(C#N)C1c1ccccc1` (configuration not stated) stands 3.4%; under `C[C@]12CC[C@@H]3c4ccc(O)cc4CC[C@H]3[C@@H]1CC[C@@H]2OC(=O)CCC(=O)O`, 4.5%.
For `CCCCNc1cc(C)nc(NCc2ccccc2)n1` the value was 84.4% (active).
Turning to `O=S(=O)(c1ccc(Oc2ccc(-c3nnco3)cc2)nc1)N1CCC(Cc2ccccc2)CC1`, the cytotoxicity was 62.7% (active).
For `O=C(OCC(=O)N(C1CCCCC1)C1CCCCC1)c1ccncc1` the value was 4.3%; for `CCOC(=O)c1cc(-c2ccncc2)nc2c1c(C)nn2C`, 4%.
Under `CCOC(=O)Cn1cnc2c(C#N)c3n(c2c1=O)CCCCC3` stands -8.7%.
For `O=C(NC1CCCCC1)C1CC(=O)N(c2ccc(Cl)cc2)C1` (configuration not stated) the value was -9.5%; for `CCOc1ccc(N(CC(N)=O)S(=O)(=O)c2ccc(F)cc2)cc1`, -0.6%.
On to `COc1ccc2sc(C)nc2c1NC(C)=O`, for which the cytotoxicity was -5.3%.
For `Oc1ccc2ccccc2c1C=NC12CN3CCN(CN(C3)C1)C2` the value was 0.3%.
For `COc1ccc(-c2nnc(NC(=O)c3ccccc3C)o2)cc1` the value was 1.9%; for `COc1ccc(NC(=O)c2ocnc2C)cc1OC`, -32.7%; for `COc1ccc(-c2nnc3n2N=C(c2ccccc2)CS3)cc1OC`, -2.9%.
For `COc1cc2c(cc1OC)C1Cc3ccc(OC)c(OC)c3CN1CC2` (configuration not stated), the cytotoxicity was -10.2%.
Turning to `OCCNc1nc(Nc2ccccc2)nc(Nc2ccccc2)n1`, the cytotoxicity is 2.2%.
On to `COc1ccc(-c2nnc(SCC(=O)NC(C)c3ccccc3)o2)cc1OC` (configuration not stated), for which the cytotoxicity was -26.2%.
Under `COc1cc(NS(=O)(=O)c2ccc(C)cc2)c2ncccc2c1` stands 57.2% (active); under `COc1ccc(-n2c(SCC(=O)c3c(N)n(C)c(=O)n(C)c3=O)nc3ccccc32)cc1`, 6.1%; under `COn1cnnc1-c1ccccc1`, -8.8%.
For the compound `CCN(C(=O)c1coc(=O)c(Br)c1)c1ccc2c(c1)OCO2`, the cytotoxicity was 74.4% (active).
For `Oc1c(CN2CCCCC2)cc(COCc2ccccc2)c2cccnc12` the value was -10.8%; for `CCOc1ccc(-c2nnc(SCC(=O)N(CC)CC)n2N)cc1`, -5.3%.
For the compound `C=C(C)COc1ccc(-c2n[nH]c(C)c2Oc2ccccc2OC)c(O)c1`, the cytotoxicity is 61.3% (active).
Under `CC(=O)Nc1cnc2ccccc2n1` stands -6.4%.
In the case of `O=C(Nc1ccc(-c2nc3ncccc3o2)cc1)c1ccco1`, the cytotoxicity is 1.1%.
Under `CCCCCCNC(=O)C(C#N)c1nc2ccccc2nc1N1CCOCC1` (configuration not stated) stands 20.3%.
Regarding `CCOC(=O)C1CCN(C(=O)c2sc3nc(-c4ccccc4)cn3c2C)CC1`, the cytotoxicity was -0.3%.
Under `CN(C)c1nc(SCCOC(=O)Nc2ccccc2)nc(N(C)C)n1` stands 19.3%; under `O=C(Nc1ccc2oc(-c3ccccc3)nc2c1)c1cccnc1`, 18.1%; under `COc1ccc(C(c2sc3nc(C)nn3c2O)N2CCC(O)CC2)cc1OC` (configuration not stated), -15.1%.
Turning to `Cc1cc(S(=O)(=O)N(Cc2ccc3c(c2)OCO3)CC2CCCO2)ccc1-n1cnnn1` (configuration not stated), the cytotoxicity is -7.2%.
Under `COc1cccc(OCc2nc3ncc(Br)cc3[nH]2)c1` stands 61.9% (active); under `COc1cc(C)c(Br)cc1S(=O)(=O)N1CCOCC1`, -9.6%; under `Cc1ccccc1N(C)S(=O)(=O)c1ccc2[nH]cc(C(=O)NCC3CCCO3)c(=O)c2c1` (configuration not stated), -13.7%.
Consider `c1ccc(CCc2nc(-c3cccnc3)no2)cc1`, for which the cytotoxicity is -9.2%.
Take `CCCN(CCC)S(=O)(=O)c1ccc(C(=O)Nc2nnc(CSC)o2)cc1`: the cytotoxicity was 12.6%.
For `Cc1c(C(=O)Nc2cccc(Cl)c2)oc2ccc(S(=O)(=O)N3CCC4(CC3)OCCO4)cc12` the value was 55.3% (active).
In the case of `O=C1c2ccccc2-c2nccnc21`, the cytotoxicity was -15.6%.
`O=C(c1cc(-c2ccccc2)nc2ccccc12)N1CCN(c2ccccn2)CC1`: the cytotoxicity was 17.1%.
As for `CCC(C)NC(=O)CCS(=O)(=O)c1ccc2c(c1)n(C)c(=O)c(=O)n2C` (configuration not stated), the cytotoxicity was -0.5%.
Under `O=C(O)c1cc(-c2ccccc2)nc2ccccc12` stands -1.2%; under `OC(CN1CCN(c2cccc(C(F)(F)F)c2)CC1)c1c[nH]c2ccccc12` (configuration not stated), 26.7%.
Under `COc1ccccc1C(=O)NCc1ccncc1` stands -7.2%; under `Cc1cc2nc(-c3ccc(SCC(=O)N4CCOCC4)nc3)[nH]c2cc1C`, -15.5%; under `O=C1CC(=O)N(Cc2cccs2)C(=O)N1`, -15.3%.
For `COCCOC(=O)C1=C(C)NC(SCC(=O)NC(C)(C)C)=C(C#N)C1c1ccco1` (configuration not stated) the value was 10.7%.
Turning to `Cc1ccc(C)c(S(=O)(=O)C(C#N)c2nc3ccccc3nc2N2CC(C)OC(C)C2)c1` (configuration not stated), the cytotoxicity was 48.7%.
On to `COc1ccccc1NC(=O)N(Cc1ccco1)Cc1cc2c(C)ccc(C)c2[nH]c1=O`, for which the cytotoxicity was 22.4%.
For `N[C@@H](Cc1ccc(O)c(I)c1)C(=O)O` the value was -10.4%; for `CN(C)CCN(Cc1ccccc1)c1ccnc(N(C)C)c1C#N`, -24.4%.
With `O=C(O)C1C2C=CC3(CN(CC(O)COc4ccccc4)C(=O)C13)O2` (configuration not stated), the cytotoxicity is -8.7%.
Turning to `CCCOC(=O)c1ccc(OC(=O)c2ccco2)cc1`, the cytotoxicity is -5.8%.
Under `CCCc1nc(NCc2ccco2)c(C#N)c2c1COC(C)(C)C2` stands -13.3%.
Under `CCCCCCc1cc2cc(-c3nnc(-c4ccccc4O)o3)c(=O)oc2cc1O` stands 62.7% (active).
On to `O=c1c2ccccc2nc(-c2ccccc2)n1CCCn1ccnc1`, for which the cytotoxicity was -10.6%.
With `CCOC(=O)/C=C(\C)Sc1cc(=O)oc2ccccc12`, the cytotoxicity was 78.4% (active).
Under `Cc1ccc(NC(=O)CSc2nnc(-c3ccco3)c(-c3ccco3)n2)cc1` stands 82.6% (active); under `Cc1nc(N2CCN(C(=O)c3ccco3)CC2)c2c3c(sc2n1)CCC3`, 8.5%.
For `COCCNC(=O)c1cnn2c(C(F)(F)F)cc(-c3ccc4c(c3)OCO4)nc12` the value was 4.1%; for `CC(C)c1nc(SCc2ccccn2)c2c(=O)n(C)c(=O)n(C)c2n1`, -2%; for `c1ccc(CCc2nc(-c3ccccn3)no2)cc1`, 6.2%.
For `CC(=O)c1cccc(S(=O)(=O)NCC(c2ccco2)N2CCCCC2)c1` (configuration not stated) the value was 1%; for `Cc1ccccc1CN1C(=O)C2(OCCCO2)c2ccccc21`, -4%.
With `CCSc1nc(N)c2c3c(sc2n1)CN(C)CC3`, the cytotoxicity is -22%.
As for `COc1cc(CO)cc(Br)c1OCC(=O)O`, the cytotoxicity is -22.6%.
Under `COc1cccc(-c2nnc(NC(=O)c3ccc(S(=O)(=O)N4CC(C)OC(C)C4)cc3)o2)c1` (configuration not stated) stands -5.9%.
Under `CCc1nnc(NC(=O)CSc2nc3c(cc2C#N)CCCC3)s1` stands -1.1%; under `Clc1ccc(OCc2nc(-c3ccccn3)no2)c(Br)c1`, 4.3%.
Turning to `CCC(=O)N1CCc2cc(Br)cc(S(=O)(=O)N3CCCCCC3)c21`, the cytotoxicity is -12.2%.
Take `O=C1CSC(=S)N1c1cccnc1`: the cytotoxicity is -9.7%.
